Bioassay records as filed in PubChem BioAssay.
USP8 block: human USP8 deubiquitinase inhibition | purified USP8, Ub-rhodamine cleavage fluorescence, 30 min | inhibition, % at 20 µM | 4.2% of 47,000 active | AID 1645853
USP28 block: blocks human USP28 ubiquitin-rhodamine cleavage. purified USP28, Ub-rhodamine cleavage fluorescence, 30 min. AID 1645857. inhibition, % at 25 µM. 3% of 47,000 active
USP10 block: inhibitors of human USP10 deubiquitinase; inhibition, % at 20 µM; purified USP10, Ub-rhodamine fluorescence, 60 min; 1.1% of 47,000 active; AID 1645856; Q14694
OTUD3 inh: human OTUD3 deubiquitinase inhibition. purified OTUD3, Ub-rhodamine fluorescence, 2 h. AID 1645858. Q5T2D3. inhibition, % at 25 µM. 0.7% of 47,000 active
Target sequence (Q5T2D3 whole entry, looked up): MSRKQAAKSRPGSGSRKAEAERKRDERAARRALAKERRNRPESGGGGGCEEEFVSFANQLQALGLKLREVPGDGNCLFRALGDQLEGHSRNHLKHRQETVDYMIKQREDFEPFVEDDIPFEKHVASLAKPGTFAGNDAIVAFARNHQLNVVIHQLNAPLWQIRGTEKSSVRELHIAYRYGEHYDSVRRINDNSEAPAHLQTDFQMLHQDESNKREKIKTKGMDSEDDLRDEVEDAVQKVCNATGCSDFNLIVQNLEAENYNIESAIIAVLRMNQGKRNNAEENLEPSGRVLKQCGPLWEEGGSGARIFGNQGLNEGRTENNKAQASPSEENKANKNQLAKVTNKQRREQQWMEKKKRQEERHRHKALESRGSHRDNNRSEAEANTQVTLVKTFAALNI
USP17 block: blocks human USP17 ubiquitin-rhodamine cleavage; inhibition, % at 50 µM; purified USP17, Ub-rhodamine cleavage fluorescence, 3 h; 6.5% of 47,000 active; A8MUK1
USP30 inh: human USP30 deubiquitinase inhibition. 5.3% of 47,000 active. purified USP30, Ub-rhodamine cleavage fluorescence. inhibition, % at 25 µM
* marks the source's active call; other numbers are inactive results; . = no result given. Rows were chosen to be rich in hits. Some 13% of all compounds tested hit in one or more screens of this group. Rule as the data show it: active = inhibition above about 30%; inactive = the rest.

SMILES	USP8 block	USP28 block	USP10 block	OTUD3 inh	USP17 block	USP30 inh
COc1ccc(NC(=O)C(C)n2c(=O)cc(-c3ccccc3)c3c(C)nn(C)c32)cc1OC (centres undefined)	2	7	0	21	19	31*
COc1ccc(C2CN(C(=O)c3cnco3)CCN2C(C)=O)cc1 (centres undefined)	-17	-3	-2	-2	-4	-2
COc1cc2nc(CN3CCN(c4ccc(O)cc4)CC3)[nH]c(=O)c2cc1OC	38*	-2	-2	-14	41*	-48
CC(=O)c1cccc(NC(=O)C(C)OC(=O)c2cc3ccccc3[nH]2)c1 (centres undefined)	20	36*	19	33*	60*	45*
O=C(NCCc1ccccc1Cl)c1oc(=O)c2ccccc2c1-c1ccccc1	19	29	13	23	19	44*
Cc1ccc(F)cc1S(=O)(=O)NCc1ccc(N2CCN(C)CC2)cc1	-7	15	2	11	16	36*
CCCSc1nc(N)c2c3c(sc2n1)COC(C)(C)C3	3	-11	3	-5	47*	-13
CC(CCc1ccccc1)NC(=O)C(=O)c1cn(CC(=O)N2CCOCC2)c2ccccc12 (centres undefined)	1	9	-2	7	44*	50*
O=C(CCc1nc2ccccc2[nH]1)N1CCOC(c2ccncc2)C1 (centres undefined)	-6	-5	2	0	-4	-14
O=C(Nc1ccc(-c2nnc3n2CCCCC3)cc1)c1ccc2c(c1)OCO2	-3	71*	-3	7	-31	2
Cc1ccccc1NC(=O)C1CCCN(S(=O)(=O)Cc2ccccc2)C1 (centres undefined)	11	11	1	12	32*	23
O=C1CN(Cc2ccccc2)S(=O)(=O)c2ccccc2N1Cc1ccccc1F	-8	-2	7	3	-6	17
Cc1ccc(/C=C(\C(=O)N(CCO)Cc2ccccc2)n2ccccc2=O)cc1	29	7	0	12	16	16
COc1cccc(C(=O)NCC(=O)Nc2nc3ccccc3[nH]2)c1	11	16	8	7	59*	21
CCc1ccccc1N(C)C(=O)c1cc2c(=O)n(CC)c3ccccc3n2n1	0	3	3	3	16	25
Cc1cc2c(=O)oc(-c3ccccc3Br)nc2s1	44*	8	18	9	25	23
Brc1ccc(Sc2cnns2)cc1	16	38*	6	17	18	28
CCOC(=O)C1CCN(C(c2ccco2)c2sc3ncnn3c2O)CC1 (centres undefined)	-3	-40	-5	0	-30	-48
Cc1cccc(C(=O)NCc2noc(-c3ccccc3)n2)c1	11	14	-1	13	12	10
Cn1c(=O)n(CC(=O)NCc2cccc(F)c2)c2cccnc21	-6	.	-3	0	-1	.
NC(=O)c1cccc(NC(=O)c2cccc(Oc3ccccc3)c2)c1	10	15	-3	-4	6	-4
COCCN1C(=O)c2ccccc2C(C(=O)Nc2ccc3c(c2)OCO3)C12CCCC2 (centres undefined)	69*	23	0	13	45*	9
Cc1sc(NC(=O)c2cccnc2)nc1-c1ccc2c(c1)NC(=O)CO2	31*	5	3	16	13	24
Cc1cnc(NC(=O)c2cc3cc(Cl)ccc3o2)s1	46*	3	7	7	7	22
O=C(Nc1nccn(-c2ccc3c(c2)CCC3)c1=O)c1ccccc1	-15	6	-1	9	0	16
SMILES	USP8 block	USP28 block	USP10 block	OTUD3 inh	USP17 block	USP30 inh
COc1ccc(C(=O)N(O)c2ccccc2)cc1	78*	4	0	8	29	12
Cc1ccc(-n2nc(C)c3c2NC(=O)CC3C(=O)c2ccc(O)cc2)cc1C (centres undefined)	12	8	0	6	10	0
CC1=C(C(=O)Nc2ccc(Cl)cc2)C(c2cccnc2)n2ncnc2N1 (centres undefined)	-39	-12	-1	-10	-6	-12
O=C(NCCc1ccccc1)c1nc(-c2ccc3cc[nH]c3c2)no1	3	6	1	-2	48*	7
Cc1c(C(=O)NCCCN2CCOCC2)oc2ccc3c(c12)C(=O)CC(C)(c1ccc(Cl)cc1)O3 (centres undefined)	0	42*	4	4	10	19
Cc1cc2cc(O)cc(O)c2c(=O)o1	0	3	0	5	2	27
Cc1ccc(-c2nc(NC(=O)c3c(-c4ccccc4)noc3C)sc2C)cc1Cl	-42	5	-4	0	-5	-8
Cc1nc2nc(C(c3ccccc3)c3ccccc3)[nH]n2c(=O)c1C	11	7	4	8	11	16
CC1=C(C(=O)Nc2ccccn2)C(c2ccc3c(c2)OCO3)n2ncnc2N1 (centres undefined)	16	33*	2	9	12	18
COc1ccc(C(=O)N2CCN(Cc3cc(=O)n4ccccc4n3)CC2)cc1	21	18	0	19	20	36*
COc1ccc(-c2cc(C(=O)NC3CCCc4ccccc43)[nH]n2)cc1 (centres undefined)	17	28	2	8	.	25
CCOc1ccc(C(=O)N2CCC(C)(C(=O)NCc3ccccc3)CC2)cc1	0	-3	1	-6	5	1
CSc1cccc(NC(=O)C2Cc3ccccc3CN2C(=O)c2ccco2)c1 (centres undefined)	11	0	-4	5	31*	-24
Cc1ccc(CNC(=O)CCc2csc(NC(=O)c3ccc(=O)[nH]c3)n2)cc1	-43	23	-3	22	-11	33*
O=C(CN1C(=O)NC2(CCCCC2)C1=O)Nc1ccc([N+](=O)[O-])cc1	17	20	11	18	65*	28
COc1cccc(C(=O)NCc2cc(-c3ccc(F)cc3F)on2)c1OC	-7	0	-3	-6	0	40*
Cc1ccccc1-c1noc(-c2cccn(CC(=O)Nc3ccccc3F)c2=O)n1	76*	-24	-6	-13	8	-36
CC(=O)c1ccc(N2CCN(S(=O)(=O)c3cc4c(cc3C)NC(=O)CO4)CC2)cc1	29	32*	8	14	15	-21
O=C(Cn1cnc2onc(-c3ccccc3F)c2c1=O)NCCCc1ccccc1	9	19	3	15	22	24
O=C(Nc1ccc(N2CCN(C3CCCCC3)C2=O)nc1)c1ccncc1	-136	-60	-10	-45	-57	-244
